KCNQ2 pot: potentiators of rat KCNQ2 potassium channel; Potassium voltage-gated channel subfamily KQT member 2 (Rattus norvegicus), O88943; CHO-K1 KCNQ2, FluxOR thallium flux fluorescence; stronger effect = higher value; B-score at 10 µM; 0.54% of 310,000 active;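 active means fluorescence ratio B-score at least 3 SD of library B-scores, with initial fluorescence B-score within 3 of them, cut at about 5.3 in these data; same plate scores as AID 2156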;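 further: B-score of peak minus minimum over baseline fluorescence ratio after K+ and Tl+ stimulus; positive B-score means potentiation of KCNQ2 with more thallium influx and brighter signal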
KCNQ2 inh: rat KCNQ2 potassium channel inhibitors, primary screen, cell-based, CHO-K1, FluxOR thallium flux, B-score | B-score at 10 µM | AID 2156, 2009 | 1.1% of 310,000 active | Potassium voltage-gated channel subfamily KQT member 2 (Rattus norvegicus), O88943 | 20 min; stronger effect = lower value;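 active means fluorescence ratio B-score at most minus 3 library SDs, with starting brightness B-score within 2 library SDs, cut at about -5.5 in these data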
KCNQ2 block conf: rat KCNQ2 potassium channel inhibitors, confirmation, cell-based, thallium flux; shares compounds with KCNQ2 inh; activity change, negative = inhibition, % at 10 µM; KCNQ2-expressing cells, inhibition; stronger effect = lower value; 57% of 1,000 active
KCNQ1 spec: human KCNQ1 channel inhibition, counter-screen for KCNQ2 inhibitor project, cell-based, FluxOR thallium flux; AID 493026, 2011; 15% of 1,000 active; activity change, negative = inhibition, % at 10 µM; KCNQ1-expressing cells, FluxOR thallium flux fluorescence; stronger effect = lower value; shares compounds with KCNQ2 inh;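 active means activity change at least 3 SD of negative controls below their mean in both duplicate wells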;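 further: CHO cells stably transfected with KCNQ1 and depolarized by potassium stimulus; peak minus minimum fluorescence over baseline after thallium addition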
Target sequence (P51787 whole entry, looked up): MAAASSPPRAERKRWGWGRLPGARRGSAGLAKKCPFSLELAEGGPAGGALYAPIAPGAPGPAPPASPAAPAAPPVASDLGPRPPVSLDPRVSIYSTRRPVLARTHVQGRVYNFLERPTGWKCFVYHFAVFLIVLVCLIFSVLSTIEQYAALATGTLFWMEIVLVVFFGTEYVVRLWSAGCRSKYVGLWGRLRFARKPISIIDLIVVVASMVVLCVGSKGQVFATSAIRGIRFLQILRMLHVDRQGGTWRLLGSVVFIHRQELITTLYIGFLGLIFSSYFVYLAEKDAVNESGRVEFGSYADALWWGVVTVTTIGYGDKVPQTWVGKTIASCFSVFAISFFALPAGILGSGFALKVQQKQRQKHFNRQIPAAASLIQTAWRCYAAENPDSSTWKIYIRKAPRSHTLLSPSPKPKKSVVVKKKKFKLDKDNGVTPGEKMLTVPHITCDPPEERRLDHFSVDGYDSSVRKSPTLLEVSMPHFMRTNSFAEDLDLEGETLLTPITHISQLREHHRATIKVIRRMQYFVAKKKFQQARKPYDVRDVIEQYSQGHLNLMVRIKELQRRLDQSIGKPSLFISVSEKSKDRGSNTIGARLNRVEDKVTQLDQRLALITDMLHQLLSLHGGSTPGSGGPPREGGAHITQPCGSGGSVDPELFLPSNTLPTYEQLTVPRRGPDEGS
CHO Tl ctr: thallium flux change in parental CHO cells, counter-screen for KCNQ2 inhibitor project | shares compounds with KCNQ2 inh | stronger effect = lower value | activity change, % at 10 µM | 14% of 1,000 active | AID 493029, 2011
KCNQ2 patch conf: rat KCNQ2 channel inhibitors, confirmation, cell-based, automated patch clamp, single concentration; AID 588531, 2011; KCNQ2-expressing cells, automated patch clamp current; shares compounds with KCNQ2 inh; calls only at 10 µM; 49% of 550 active
Kir21 conf inh: mouse Kir2.1 channel blockers, retest, confirmation, cell-based, FluxOR thallium flux, duplicate | 41% of 2,300 active | shares compounds with KCNQ2 pot | Kir2.1-expressing cells, FluxOR thallium flux fluorescence; stronger effect = lower value | AID 2032, 2009 | Tl flux remaining, % of negative control (stronger effect = lower value), % at 10 µM;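 active means Primary-screen hit whose thallium flux fell at least 3 control SD below untreated wells in both duplicates, with normal baseline fluorescence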
HEK293 Tl flux: parental HEK293 activity in Kir2.1 inhibitor counter-screen; shares compounds with KCNQ2 pot; parental HEK293 cells, FluxOR thallium flux fluorescence; 0% = unstimulated blank wells; FluxOR signal as % of negative control (100 = no effect), % at 10 µM; 19% of 2,300 active;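 active means dye signal at least 3 control SD above or below untreated wells in both duplicates, raw fluorescence within 3, either direction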;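 further: percent is based on the flux ratio of peak minus minimum fluorescence over baseline F0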
Hits are given with their value. This is a sample that favours compounds with a hit; in the whole collection about 1.6% have one here. Unless noted, how the calls were made is not given here.

What do the screens show for `COc1ccc(CC(=O)NNC(=O)c2ccc(NC(C)=O)cc2)cc1`?
KCNQ2 pot: inactive; KCNQ2 inh: inactive

How did CCC(Cc1ccccc1)NS(=O)(=O)c1ccc2c(c1)NC(=O)CO2 (stereo not drawn) do in these assays?
KCNQ2 pot: inactive; KCNQ2 inh: inactive

What do the screens show for `C=CCn1c(NCc2c[nH]c3ccccc23)nc2ccccc21`?
KCNQ2 pot: inactive; KCNQ2 inh: -10; KCNQ2 block conf: -30%; KCNQ1 spec: inactive; CHO Tl ctr: inactive; KCNQ2 patch conf: active

How did c1ccc(SCc2cn(C[C@H]3CC[C@@H]([C@@H]4CC[C@H](Cn5cc(CSc6ccccc6)nn5)O4)O3)nn2)cc1 do in these assays?
KCNQ2 inh: inactive

How did Cc1c(CCOC(=O)c2ccccc2)sc[n+]1CC(=O)c1ccc(Br)cc1 do in these assays?
KCNQ2 inh: inactive

How did N=c1c2c(-c3ccccc3)c(-c3ccccc3)n(Cc3ccccc3)c2ncn1CCO do in these assays?
KCNQ2 pot: inactive; KCNQ2 inh: -7.5; KCNQ2 block conf: inactive; KCNQ1 spec: inactive; CHO Tl ctr: inactive; Kir21 conf inh: 38%; HEK293 Tl flux: 63%

How did COc1cc(-c2nc3cccc(C)n3c2NCC2CCCO2)ccc1O (stereo not drawn) do in these assays?
KCNQ2 pot: inactive; KCNQ2 inh: -8.6; KCNQ2 block conf: inactive; KCNQ1 spec: inactive; CHO Tl ctr: inactive

How did CC(=O)c1c(C)cc(C)c(CSc2ccccn2)c1C do in these assays?
KCNQ2 inh: inactive

Results for CCOC(=O)CSc1nnc(CNc2ccc(Cl)cc2)n1-c1ccccc1 ?
KCNQ2 pot: inactive; KCNQ2 inh: -8.9; KCNQ2 block conf: inactive; KCNQ1 spec: inactive; CHO Tl ctr: inactive

Results for Cc1ccc(S(=O)(=O)Nc2nc3ccccc3nc2Nc2cccc(S(=O)(=O)N3CCCC3)c2)cc1 ?
KCNQ2 inh: inactive

What do the screens show for `CCN(CC)S(=O)(=O)c1cccc(C(=O)OCC(=O)Nc2ccccc2OC(F)F)c1`?
KCNQ2 pot: inactive; KCNQ2 inh: inactive

What do the screens show for `CCCOc1ccccc1C(=O)N(Cc1ccc(C)o1)C1CCS(=O)(=O)C1` (stereo not drawn)?
KCNQ2 pot: inactive; KCNQ2 inh: inactive

Results for Cc1ccnc(NCc2cccc3ccccc23)c1 ?
KCNQ2 pot: inactive; KCNQ2 inh: -6.9; KCNQ2 block conf: -40%; KCNQ1 spec: -29%; CHO Tl ctr: -28%

Results for CC(=O)c1c(C)oc2ccc(NS(=O)(=O)c3ccc(C)cc3)cc12 ?
KCNQ2 pot: inactive; KCNQ2 inh: inactive

How did CC1CCN(c2ccccc2NC(=O)c2ccc(F)cc2)CC1 do in these assays?
KCNQ2 pot: inactive; KCNQ2 inh: -9.3; KCNQ2 block conf: -17%; KCNQ1 spec: inactive; CHO Tl ctr: inactive; KCNQ2 patch conf: inactive

What do the screens show for `CCOC(=O)c1c(C)[nH]c(C)c1S(=O)(=O)N1CCOCC1`?
KCNQ2 inh: inactive

How did CCOC(=O)/C(=C\Nc1ccccc1C(F)(F)F)Sc1ncc(C(F)(F)F)cc1Cl do in these assays?
KCNQ2 inh: inactive

What do the screens show for `CSCCC(NC(=O)c1ccc(Cl)cc1)C(=O)O` (stereo not drawn)?
KCNQ2 pot: inactive; KCNQ2 inh: inactive

What do the screens show for `O=C(Nc1nc(-c2ccccc2)cs1)C1CCCCN1S(=O)(=O)c1ccc(Cl)cc1` (stereo not drawn)?
KCNQ2 pot: inactive; KCNQ2 inh: -8.9; KCNQ2 block conf: inactive; KCNQ1 spec: inactive; CHO Tl ctr: inactive

What do the screens show for `COC(=O)/C(=C\Nc1ccc(Cl)c2ccccc12)c1ncc(C(F)(F)F)cc1Cl`?
KCNQ2 pot: inactive; KCNQ2 inh: -8.45; KCNQ2 block conf: -18.0%; KCNQ1 spec: inactive; CHO Tl ctr: inactive; KCNQ2 patch conf: inactive

What do the screens show for `CCOC(=O)C1=C(N)Oc2ccc3ccccc3c2C1c1ccc(O)c(OC)c1` (stereo not drawn)?
KCNQ2 inh: inactive

Results for Oc1c(CN2CCOCC2)cc(-c2ccccc2)cc1CN1CCOCC1 ?
KCNQ2 inh: inactive

How did CCN1CCN(S(=O)(=O)c2ccc(Cl)c(C(=O)Nc3cc(Cl)ccc3N3CCOCC3)c2)CC1 do in these assays?
KCNQ2 pot: inactive; KCNQ2 inh: -6.7; KCNQ2 block conf: inactive; KCNQ1 spec: inactive; CHO Tl ctr: inactive

How did COc1ccccc1N1CCN(C(=O)c2ccc3[nH]c(C)c(C)c3c2)CC1 do in these assays?
KCNQ2 inh: inactive

How did O=C(N/N=C/c1ccc([N+](=O)[O-])cc1)c1cccnc1 do in these assays?
KCNQ2 inh: inactive

Results for Cc1ccc(-c2nn(-c3ccccc3)cc2CO)cc1 ?
KCNQ2 inh: inactive

How did O=C(NCCN1CCN(c2ccccc2)CC1)C1CCN(S(=O)(=O)c2cccc3nsnc23)CC1 do in these assays?
KCNQ2 pot: inactive; KCNQ2 inh: inactive

What do the screens show for `COc1ccc(Cn2c(/C=C/c3ccccc3)nc3ccccc32)cc1`?
KCNQ2 inh: inactive

How did CC(C)C1=NN(C(=O)c2cccnc2)C(O)(C(F)(F)F)C1 (stereo not drawn) do in these assays?
KCNQ2 pot: inactive; KCNQ2 inh: inactive

Results for CC1CN(c2ccccc2)CCN1Cc1nc(Cc2ccccc2)no1 (stereo not drawn) ?
KCNQ2 inh: inactive

How did CCc1nc2ccc(F)cc2c(C(=O)NC2CCCCC2C)c1C (stereo not drawn) do in these assays?
KCNQ2 pot: inactive; KCNQ2 inh: -7.1; KCNQ2 block conf: -26%; KCNQ1 spec: inactive; CHO Tl ctr: inactive; KCNQ2 patch conf: active

What do the screens show for `O=C(NC1CCCC1)C(c1ccccc1)N(Cc1ccc2c(c1)OCO2)C(=O)Cc1cccs1` (stereo not drawn)?
KCNQ2 pot: inactive; KCNQ2 inh: inactive
